From PubChem BioAssay AID1159580 (chemical genetic matrix, 2015)
Among all 5,500 compounds or so, about 2,000 (36%) were called active. Not shown: some 18% with an inconclusive outcome. Cut-off read from the data, not from the text of the source: active = normalized growth mostly below about 0.91 (no sharp cut-off); inconclusive = no clear call, values can overlap the other calls; inactive = mostly above about 0.92. This is one part of the list.

Assay: chemical genetic growth profiling, strain panel (AID 1159580);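 note: tested at 20 µM; growth read once vehicle control cultures reached saturation at 30 °C; 1 = growth at the plate median or of vehicle wells; lower values mean less growth of the strain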
Settings: S. cerevisiae deletion strains, growth OD
[1] = locus YAL040C, strain CLN3, active compounds read low
[2] = locus YCL061C, strain MRC1 (second series), active compounds read low
[3] = locus YDR363W, strain ESC2, active compounds read low
[4] = locus YER002W, strain NOP16, active compounds read low
[5] = locus YNL175C, strain NOP13, active compounds read low
[6] = locus YNL197C, strain WHI3, active compounds read low
[7] = locus YNL224C, strain SQS1, active compounds read low
[8] = locus YOR083W, strain WHI5 (second series), active compounds read low

Measured: normalized growth

Nc1ncnc2c1ncn2[C@@H]1O[C@H](COP(=O)(O)OP(=O)(O)OP(=O)(O)OP(=O)(O)OC[C@@H]2O[C@H](n3cnc4c(N)ncnc43)C(O)[C@@H]2O)[C@H](O)C1O (some centres undefined)
inactive: locus YAL013W, strain DEP1, active compounds read low 1 | [1] 1.01 | [2] 0.992 | [3] 1.04 | [4] 1.03 | locus YGR229C, strain SMI1, active compounds read low 1.03 | locus YMR307W, strain GAS1, active compounds read low 1.03 | locus YNL153C, strain GIM3, active compounds read low 0.993 | [5] 0.997 | [6] 0.974 | [7] 1 | [8] 0.996 | locus YPL241C, strain CIN2, active compounds read low 0.999

Nc1ncnc2c1ncn2[C@@H]1O[C@H](COP(=O)(O)CP(=O)(O)OP(=O)(O)O)[C@H](O)C1O (some centres undefined)
inactive: [1] 1.08 | [2] 0.999 | [3] 1 | [4] 0.983 | locus YGR078C, strain PAC10, active compounds read low 1.02 | locus YJR075W, strain HOC1, active compounds read low 1.02 | locus YMR263W, strain SAP30, active compounds read low 1 | [5] 1 | [6] 1 | [7] 0.999 | [8] 1
